# Test results from the supplement of paper PMC11417369.
# Whole data set: some 25,000 sequences, median “ln(normalized median fluorescence intensity)” near 6.7, cut for the highest 2% near 10. The sample as a whole holds a higher share of the highest values than the screen did.
# System: PfHDP1 homeodomain (GST-tagged)
# Experiment: gcPBM binding intensity (ln(normalized median fluorescence intensity)); higher = stronger DNA binding
# In short: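 Binding of GST-tagged P. falciparum DNA-binding domains, expressed in E. coli and used at about 25 μg on average, was carried out for 1 h in 1× PBS containing 1% milk, 0.2 mg/ml BSA, 0.5% salmon testes DNA and 0.03% Triton X-100. The target was an Agilent 4 × 180k array of primer-extended double-stranded 36-bp intergenic genomic probes plus negative controls, read with Alexa488 anti-GST antibody at 488 nm. Binding intensity is the highest Masliner-normalised natural-log median intensity across replicate spots of either probe orientation.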
row,Sequence,gcPBM binding intensity (ln)
1,ATATAGAATATATTAACATGCAATAAGTAAAGGGGG [TGCATGCA_site1022],7.05
2,GGAAAAAATATATGCACACCCCCCAAAAAAAAAAAA [CACACA_site2222],9.67
3,CTTATTTTGTTATAAGTGCATTTTTTAAAATTTCTT,8.33
4,TTTTTTTTTTATTTTGCACACTTCTAATTTAGTTGT [CACACA_site3429],10.7
5,AAAATTTAATATAATGCACACATAAAAAAAAAAAAT [CACACA_site8425],10.4
6,ATGTGTATATATTATTGTACATATATATATATATAT [XGTACX_site4627],9.24
7,TTACTTGTTTATTTTTTTTTTTTTTTTTTTTTTGTT [TGCATGCA_negctrl_site103],5.62
8,TAAAGAAACTATTCAACACACGGTCTAATTATTACA [CACACA_site1064],6.15
9,TATAATATAATTAAAAGTACTTAAAAAAGAATGAAA [XGTACX_site1157],6.99
10,TTCTATTTTATATGTGCACACATATACACCCACAAA [CACACA_site1130],10.9
11,TATATATCAATATGCACACACAAGAAGTAATTATAA [CACACA_site7487],9.74
12,GTAATTTTTTTCTATACACACATATCTATAATATAT [CACACA_site7284],6.94
13,CGCGAACATACATACACACACATATATATATCTGTA [CACACA_site4277],6.98
14,GTATTATTATTATGCACACAAAAATATTTATACATA [CACACA_site3656],10.9
15,TTTTTTTTTTTTGGTGCATGCACATTTTGTTTTTTT [TGCATGCA_site570],10
16,CATATATATTTTATATGTACATATATATTTTATATA [XGTACX_site8665],6.35
17,ATGTCAAACATTTGCACACAAAAAAATAAAAATTAA [CACACA_site692],10.6
18,TTTTTTTTTTTTTTTGTGCACAATTATTTCAATTTT [GTGCAC_site9884],10.2
19,TTTTTTTAATAGTGTGCACACAATATACAGAAAAAA [CACACA_site8399],11
20,AAAAGGAACGGACACACACACATATATATATATATA [CACACA_site5894],9.45

row,Sequence,gcPBM binding intensity (ln)
1,AAAGGTTTGCGTTGTGTGCACAAAATAAATATATAA,10.6
2,GACAATTATATGTAGGTGCATATACAAATTTTTTAA,9.14
3,TATAATCTAACATAATGTACATGTATATGCACTTTA [XGTACX_site369],8.43
4,TTACAAGTAAAAGGTACACACATTATAAATACAAAT [CACACA_site4752],6.93
5,CATATATGTTATATTTAACACACATATAAGGTACAT [CACACA_site8105],6.51
6,GAATGCCTTGAAAATAGTACAATTAAGAAAAAATAC [XGTACX_site8002],6.53
7,ATTTATATTATAATATGTACACAAAAAAAATTAGGA [XGTACX_site565],6.91
8,AATAATATTTATTTTTGTACATATGTGCATTATAAA [XGTACX_site3682],11.2
9,ATATGCACTTTTTGCACACGTATGAATAACAAAATA [CACACA_site1810],11.2
10,TTATGTTATATAAAAAGTACAAATTTTTTTTAATTA [XGTACX_site3435],5.94
11,ACATGTTTTATGTGCACACAAAGTTGTTATGAGGTT [CACACA_site4031],10.7
12,GTAGTGGTTGAATATACACACATATATATATATATA [CACACA_site2651],9.39
13,AAGAGAAAAATATGGTTGCACTAAAAATATATATTT,8.26
14,AATTATGCACAAATCACACATATAAAATAAAAAGTG [CACACA_site4474],11.1
15,AATATTATTATTATTACACACACAATTATATTTACC [CACACA_site8061],6.61
16,TTATGTAGTATAATGAGTACTAAATATAGATATGTT [XGTACX_site6335],6.56
17,ATTTTTTTCTTAGGAGTGCACTTATATTTATTTTAT,10.3
18,TATGATATCTATAATACACACATATACATAAGATCT [CACACA_site6652],6.6
19,TTCATTCAAATTAACGTGCACATTATTAGTAAAAAC,10.7
20,ATATACATATCATGTAGTACAATTTTTTTACTTTTT [XGTACX_site7988],6.14

row,Sequence,gcPBM binding intensity (ln)
1,GAAAGAAATAAAGGTGGTACATAAATAAAAACTAAG [XGTACX_site4826],6.97
2,ATTATGCACCAACACACACACACACCCCTAAAAAAT [CACACA_site2568],11.5
3,AATCGAAATCGTGCACGGACACATGCAGTAGCCGAG [XGTACX_site6001],10.2
4,ATAAATATTGGGTGCACACACATAATATATATATAT [CACACA_site2272],10.5
5,TGGAGGATAGTTCACAGTACCCAGTAACTCTACGGA [XGTACX_site4930],6.22
6,TAAATTGGTGCAAAGTGTACATATATATCTTTCCTA [XGTACX_site5458],10.4
7,AATATTGCACCATTTTGTACATAATATATTCAAATA [XGTACX_site475],10.3
8,AATGAGCGTTAAAAATGTACAGAAAATTGGAATTAT [XGTACX_site5743],6.75
9,CGTATGCACAAATTATGTACTTATATATATATATAT [XGTACX_site2348],10.9
10,TTGTATTCATAACAACGTACATATTTTGTAACTAAA [XGTACX_site4029],6.26
11,CTATTTTTATATTATTGTACGTTGTTATTATATATA [XGTACX_site1469],6.79
12,ATATATATATATATATGTACATATTTATATTGTAAA [XGTACX_site8878],9.35
13,TGTTAATAAAGGTGTACACAAAATAAAAAAAATTAT [CACACA_site4288],7.2
14,AAAAAAAAAAGACATGCATACGCTAATTTTTAGTTG [TGCATGCA_site300],5.98
15,CGCACTAAAAAACACACACACACACCCATATATATA [CACACA_site4152],7.19
16,TTATAATCCATAATTGCACACAATATATTCATATTT [CACACA_site3916],10.1
17,GTATATAATATTAGTGCACACACAAAAATGTACTAA [CACACA_site8112],10.3
18,TATATATATATATATGTGCACATATTTATATGTTTT,10.3
19,TATTATTTACTTATTGCACACATATAAAATATATTT [CACACA_site9017],10.2
